# Data published in article PMC13494018.
# Unmarked numbers belong to inactive results. The rule behind the calls is not given here.
# Molecular target: CD276, Q5ZPR3
# Sequence (Q5ZPR3 whole entry): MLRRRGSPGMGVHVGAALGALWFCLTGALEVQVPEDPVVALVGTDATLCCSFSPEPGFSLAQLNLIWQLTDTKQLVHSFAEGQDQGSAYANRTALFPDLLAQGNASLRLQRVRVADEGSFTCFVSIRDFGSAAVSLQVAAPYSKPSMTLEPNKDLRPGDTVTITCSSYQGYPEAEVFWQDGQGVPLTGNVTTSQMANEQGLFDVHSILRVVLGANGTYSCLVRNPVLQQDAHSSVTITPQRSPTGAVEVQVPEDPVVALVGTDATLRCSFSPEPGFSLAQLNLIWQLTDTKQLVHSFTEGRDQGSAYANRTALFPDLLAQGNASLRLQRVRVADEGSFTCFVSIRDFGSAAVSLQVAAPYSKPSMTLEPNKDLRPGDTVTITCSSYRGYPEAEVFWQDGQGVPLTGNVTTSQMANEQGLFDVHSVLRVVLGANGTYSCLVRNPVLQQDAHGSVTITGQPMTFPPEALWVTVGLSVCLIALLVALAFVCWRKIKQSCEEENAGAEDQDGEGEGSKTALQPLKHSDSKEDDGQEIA
row,Binder,binding in a display sort
1,design_622_fcc41892-afde-4fb9-b6e8-b664fffd6a75_316_dldesign_0_cycle1_af2pred (protein) DALKVIEEYTKKALENIEDRELAALYLANMGVKVAQLVGDGSIGALAMKAAAEAYKSSVEEAKKIIKETAEKIKKIVE,not found
2,design_622_fcc41892-afde-4fb9-b6e8-b664fffd6a75_148_dldesign_0_cycle1_af2pred (protein) GAAEEAAKVAAKGKALTDQAAAGDLETANALLGEALALLEEVARTGSPEAVAAAQAAVAALSKVVLAKAAA,not found
3,design_621_7e0052dc-ae49-49a0-b99f-9f3ee649cc2f_1792_dldesign_0_cycle1_af2pred (protein) EEAARQALLEAVTKTAIDLIKKADEAAKTDPAQAELYAYQAASLIASVLHQDPEKGKEVLEIAKKSAFGELITKKTEEMLKKIDAA,not found
4,design_621_7e0052dc-ae49-49a0-b99f-9f3ee649cc2f_2499_dldesign_0_cycle1_af2pred (protein) AAAQQTFQNFLGYATLAAAYLATVDPAAAEELMALAAKARADPEKAKEYFAKAKELLTKHLDKLAAYSPEAGQAAQNAIDAANTLL,not found
5,design_622_fcc41892-afde-4fb9-b6e8-b664fffd6a75_178_dldesign_0_cycle1_af2pred (protein) AAAAKAAAAAAAKAQTAEARALVEEAERLAETDPELAIEVARRAIALANRAALAAQRIGDAATAAEAMAVAERAAEVLTRAGRRARA,not found
6,design_621_7e0052dc-ae49-49a0-b99f-9f3ee649cc2f_1478_dldesign_0_cycle1_af2pred (protein) AQALLDGVKRSSELAKEAEKYDPEAGKKILEVRTKGSAEASAVAVAGGTDAAVAAIAEKAAEEAKKLYEEAKKRAEERERE,not found
7,design_621_7e0052dc-ae49-49a0-b99f-9f3ee649cc2f_2346_dldesign_0_cycle1_af2pred (protein) AEVAEIAKKTAEEVKKLIEAGAPAEEAAAVLNAGIAAVIKAAKAAGPASAADLGKAMDIFKETAELIVAYERERAAEAA,not found
8,design_621_7e0052dc-ae49-49a0-b99f-9f3ee649cc2f_1985_dldesign_0_cycle1_af2pred (protein) MAEEAEKLKKEAEKEFEKLKAEAKKYAAANGAKGQLAYQAVVGTGRSALDSLEALADDPERAKKTVEQLLAVAKDLVKSAAA,not found
9,design_621_7e0052dc-ae49-49a0-b99f-9f3ee649cc2f_1809_dldesign_0_cycle1_af2pred (protein) GAELVRRTIEASARTARRAVEEARERAKTPEEVEAAAESARRILQVAVDIGANYPEVAGEAEELAAEVGEEAERTLEEARKEY,not found
10,design_622_fcc41892-afde-4fb9-b6e8-b664fffd6a75_1090_dldesign_0_cycle1_af2pred (protein) AAALAEATAMQFVRQAKATTDPERKRALARGAALALQSVVSPEEAARKTAEMAEALGAPPEVIAAARALL,not found
11,design_622_fcc41892-afde-4fb9-b6e8-b664fffd6a75_281_dldesign_0_cycle1_af2pred (protein) MKEKEKKLVEEAEKLLKEAKALPATPEGAQQAVQYGQKAAELGKKIKEAGGTKEAAEKAYQYANEAFKIAAQLGAQAA,not found
12,design_622_fcc41892-afde-4fb9-b6e8-b664fffd6a75_1089_dldesign_0_cycle1_af2pred (protein) AATKEEAQKAMVEASEVATELLRKAGEAYKAGDEELAEELRRAANELMRAMVQAAKDPAKGLEAVKKAVERGKELLKRAEEALKKA,not found
13,design_622_fcc41892-afde-4fb9-b6e8-b664fffd6a75_1048_dldesign_0_cycle1_af2pred (protein) NPAVERARNVAEYAKQLIDFATANPAVPQALVDAAKAVLEAATKAAKEAEEDPSKAPEVLKRADEALAQANAISAQAAKAATAA,not found
14,design_621_7e0052dc-ae49-49a0-b99f-9f3ee649cc2f_1640_dldesign_0_cycle1_af2pred (protein) GKKEEADKLVEEGNKLFEEAEALAKEGKVAEGSSKLIEGIKLYAEAAKLYREVDPAKADELYATAHAKSAKVNKLLLAAAR,not found
15,design_622_fcc41892-afde-4fb9-b6e8-b664fffd6a75_1277_dldesign_0_cycle1_af2pred (protein) SEEIIKKAEEIKEKAEKLLKEAAKLTPEQQKAAIKEMSKNLGELTELAKTASPEELKVINEAMNAAAKASVALAAKAA,not found
16,design_621_7e0052dc-ae49-49a0-b99f-9f3ee649cc2f_1898_dldesign_0_cycle1_af2pred (protein) ALAEAQRRAERLEREVEEAERRIEEHADDAERLEELAERLERLAHEALRLAATAPNEVAQRAVEIAERAARAAERARATAERLR,not found
17,design_621_7e0052dc-ae49-49a0-b99f-9f3ee649cc2f_2237_dldesign_0_cycle1_af2pred (protein) MREEINRRMVELSGRINALFPYAQQDPEVNALLGKALGDLLEAHATPDPEEAAELVERAEEYVEAAEARAAALAA,not found
18,design_622_fcc41892-afde-4fb9-b6e8-b664fffd6a75_254_dldesign_0_cycle1_af2pred (protein) VDPEAQAKAEAEKMLEETKKAAEESPELAAETLNKGMAEMVKLAQANPEANEIYMKYGIEAAKKASEYIKELQEKRA,not found
19,design_622_fcc41892-afde-4fb9-b6e8-b664fffd6a75_667_dldesign_0_cycle1_af2pred (protein) SAEEAVRKGEELTREAIKLAEEAVKGTPEKAKKAVEEIVKKMAEAIKASPAYGLLIANQARAIYLEAGKEDEAKAVKEGYKKALELAA,not found

row,Binder,binding in a display sort
1,design_621_7e0052dc-ae49-49a0-b99f-9f3ee649cc2f_1562_dldesign_0_cycle1_af2pred (protein) EEKKEEARERGEELVKEAEELAEKAAATSALAAMEAAEYALEVQQEIVELYSEAGDEEGLEEFSARVNKIVAYLQKAALEAQKAEA,not found
2,design_621_7e0052dc-ae49-49a0-b99f-9f3ee649cc2f_2349_dldesign_0_cycle1_af2pred (protein) GEQALQIARAAYVSAKNLLKDAEATENLEDAEKLAELAEAMAKQALEVAKAAAAQSAEAVEYAKKAKEYAEEAKKLVEEKKKA,not found
3,design_622_fcc41892-afde-4fb9-b6e8-b664fffd6a75_1097_dldesign_0_cycle1_af2pred (protein) SASEVAIKGGTALVNGAARAGIERIRRAGGGEADVERVKKIAEEAKKKIKAAKADAAKIGAIASEAVEEIRKLTEEVEKKA,not found
4,design_622_fcc41892-afde-4fb9-b6e8-b664fffd6a75_876_dldesign_0_cycle1_af2pred (protein) AEAERLRAGAESVLKMADVAYQAAKASAANPAAVAQAIASMTAAYKNAAELYREAGDEEKAKAALAKGDADVAAAKALAA,not found
5,design_621_7e0052dc-ae49-49a0-b99f-9f3ee649cc2f_1508_dldesign_0_cycle1_af2pred (protein) AKEEEEEAKKKAESVKKMVEVAKALAEYAKKSTDPQVAKIAANAAIGLANNAIEVGKKYPEAEPYAKEAEKVKEEAKKVIEEK,not found
6,design_622_fcc41892-afde-4fb9-b6e8-b664fffd6a75_413_dldesign_0_cycle1_af2pred (protein) SEKEEASKKLKELEEEGNKAYEKGKAAAAAGDTGAAGAELVKIVKMSSEAYKLSKYIPEEGKKVSDELSAKAVELSKLLTA,not found
7,design_622_fcc41892-afde-4fb9-b6e8-b664fffd6a75_169_dldesign_0_cycle1_af2pred (protein) AQRETIKNGILAMMRALALALDDPEKREEMIEALAGIAAQLPKEEGVRVIKEAAKEVAAKYPEKAEEILEAGERAVELAKKLS,not found
8,design_622_fcc41892-afde-4fb9-b6e8-b664fffd6a75_877_dldesign_0_cycle1_af2pred (protein) SEEYRRRAEELERRAREAAEEARRAERAEELRRYAEELRRIANEAMRLAMEAAQAGGDPEVVVRAVEVAVEALRAAGEAYRRAEELE,not found
9,design_622_fcc41892-afde-4fb9-b6e8-b664fffd6a75_572_dldesign_0_cycle1_af2pred (protein) EEELKKAVEEAKKEAKKAIETATQAIKLAQNYPALQAMAQAVKDAAKKALEKAEKGDLETAKRELQALKANLQMAQLLLESAQAG,not found
10,design_622_fcc41892-afde-4fb9-b6e8-b664fffd6a75_393_dldesign_0_cycle1_af2pred (protein) AAAEAAAKAAALKAKADAAAAKGEEYYAKGKEYAAKGDVEKASEYYLEAIKYYSEAAKYYAKVDPALADAAMKKAQEATKQMMALAK,not found
11,design_622_fcc41892-afde-4fb9-b6e8-b664fffd6a75_655_dldesign_0_cycle1_af2pred (protein) SMEAAAREAGKAEAEKVFAEAKAEGLGLGEAAKRIHDIFSKVSKFNPEFGAIARNAALAELQKLALAADA,not found
12,design_622_fcc41892-afde-4fb9-b6e8-b664fffd6a75_786_dldesign_0_cycle1_af2pred (protein) DLLAEALRLAERAVEALREDPEEGRRLLEELAELGRRALAEKGDGLAVLLGLAARRALRLLEEDPEEARDFLERAVAFVRAQS,not found
13,design_621_7e0052dc-ae49-49a0-b99f-9f3ee649cc2f_2068_dldesign_0_cycle1_af2pred (protein) DETLKKAKEALKKAAKAAKKIGDEEIAKKVEEALKLLTPESAELALAMAEALLASLKTADGKENAAKIATALRSGVANVAAA,not found
14,design_622_fcc41892-afde-4fb9-b6e8-b664fffd6a75_256_dldesign_0_cycle1_af2pred (protein) SAAAVAAAAAAASARQASAALEEALATGTPEEVLRAAETALKMAEVLAWAGEQSPAAQAALDALRAKAEAARKAVAAA,not found
15,design_622_fcc41892-afde-4fb9-b6e8-b664fffd6a75_1349_dldesign_0_cycle1_af2pred (protein) AEASQALARRFIDATLAQMLAQIAAASAEEARRIAEAGLKAIEVAAQALPAEERAARVAEARERGAAAIAAKE,not found
16,design_622_fcc41892-afde-4fb9-b6e8-b664fffd6a75_788_dldesign_0_cycle1_af2pred (protein) SAAAEQLTLAAVRALSASAVAAEDPASSEQLFAVARDIADAASPETRARGLAIVDAARARAAARRAARAAAA,not found
17,design_622_fcc41892-afde-4fb9-b6e8-b664fffd6a75_7_dldesign_0_cycle1_af2pred (protein) NEHLKEAAKHLEKAIEADAETALQLAQEALSHLLAALREASPEVRPLVEEAISHVTQALVYLSEGGETVEKGREELKKALEHAEKAAA,not found
18,design_621_7e0052dc-ae49-49a0-b99f-9f3ee649cc2f_1483_dldesign_0_cycle1_af2pred (protein) AEAERLLAEARAAVAKGRAAGLAAAEAGLGAALEAARAMDAEARALAAAAEAAGHPEVAEEIRRAAGAAINEVLARASQVALAKAA,not found
19,design_622_fcc41892-afde-4fb9-b6e8-b664fffd6a75_365_dldesign_0_cycle1_af2pred (protein) AEAAKKNIEIAAKAGEAAVKNLKTMKPEDAKKLYEVVKDLAEYMKEQGKKAPEQAELAKEKAEKIEEEAKKALKEVEEKGKKA,not found
